Hit rate of the full screen: of about 52,000 compounds, about 4,300 (8.3%) were called active. No stated cut-off is given here; in the data, active means survival mostly below about 52% (no sharp cut-off); inactive means mostly above about 56%. Shown is part of a subset that was picked to be rich in actives.
system: DeltatarO mutant; experiment: growth inhibition of S. aureus wild type versus tarO mutant, primary screen, teichoic acid synthesis inhibitors, RN4220, OD600 (AID 463173); settings: OD600, 18 h, active compounds read low, screened at 18.75 µg/mL (by protocol)

| SMILES | survival |
| --- | --- |
| CCOc1ccc(CCNC(=O)c2cn(C)c3ccc(S(=O)(=O)N4CCCCC4)cc3c2=O)cc1OCC | 101% (inactive) |
| COc1ccc2c(c1)c1c(c(=O)n(Cc3ccccc3)c(=O)n1CC(=O)NCc1ccccc1)n2C | 91% (inactive) |
| CN(C)c1ccc(CNC(=O)CCn2c(=O)c3cccn3c3ccc(F)cc32)cc1 | 57% (inactive) |
| O=C(NCc1ccccc1)C1CCN(C(=O)NCc2ccccc2)CC1 | 90% (inactive) |
| COCCc1nn2c(=O)cc(COC(=O)c3ccccc3C)nc2s1 | -5% (active) |
| Cc1ccc(CSCC(=O)N2CCN(c3ccc(F)cc3)CC2)cc1 | 70% (inactive) |
| Cc1ccc2c(c1)NC(=O)C(CC(=O)Nc1ccccc1Cl)O2 (stereo unspecified) | 77% (inactive) |
| CCOC(=O)c1cnc2c(ccc3ccccc32)c1Nc1ccc(OCC)cc1 | 5% (active) |
| Cc1cc(C)c(S(=O)(=O)Nc2ccc3oc4c(c3c2)CCCC4)cc1C | 55% (inactive) |
| Cc1ccccc1C(=O)Nc1ccccc1C(=O)OCc1cc(=O)n2ccsc2n1 | 77% (inactive) |
| COc1ccc(-c2c(C)nn3c(C(F)(F)F)cc(-c4ccccc4)nc23)cc1OC | 57% (inactive) |
| O=C(CSc1nc(=O)n(Cc2ccco2)c2c1CCC2)NCc1ccc(Cl)cc1 | 69% (inactive) |
| COc1ccc(CCNC(=O)NCc2noc3ccccc23)c(OC)c1 | 62% (inactive) |
| CCOC(=O)c1ccc(Nc2nc3nonc3nc2NCc2ccco2)cc1 | 5% (active) |
| O=C(NC1CCCC1)c1ccc(CSc2nc3ccncc3n2Cc2ccc(F)cc2)cc1 | 68% (inactive) |
| Cc1ccc(-n2nc3ccc(NC(=O)Cc4ccc(Cl)cc4)cc3n2)cc1 | 79% (inactive) |
| CCOc1ccc(CNC(=O)c2cnc3sc(N4CCC(C)CC4)nn3c2=O)cc1OC | 74% (inactive) |
| O=C(NC1CCCC1)c1ccc2c(=O)n(Cc3ccccc3)c(SCc3ccccc3)nc2c1 | 92% (inactive) |
| CCOC(=O)c1cccc(NC(=O)CCc2c(C)nc3cc(-c4ccc(Cl)cc4)nn3c2C)c1 | 35% (active) |
| CCOc1ccccc1N1CC(c2nc3ccccc3n2Cc2c(C)cc(C)cc2C)CC1=O (stereo unspecified) | 92% (inactive) |
| Cc1cccc(NC(=O)c2cc3c(C)nn(-c4ccccc4)c3s2)c1 | 6% (active) |
| Cc1ccc(OCCn2c(-c3ccc(Cl)cc3)nc3ccccc3c2=O)c(C)c1 | 63% (inactive) |
| CCCCOc1ccc(CN2C(=O)C(=O)c3cc(Br)cc(C)c32)cc1OC | 49% (inactive) |
| COc1ccc(CNC(=O)CCNS(=O)(=O)c2ccc3c(c2)CCCC(=O)N3)cc1 | 119% (inactive) |

| SMILES | survival |
| --- | --- |
| CCSc1ncc(Cl)c(C(=O)N(Cc2ccc(N(C)C)cc2)Cc2ccco2)n1 | 104% (inactive) |
| COc1cccc(CNC(=O)C2(c3cccs3)CCOCC2)c1 | 92% (inactive) |
| COc1ccc(CNC(=O)c2cnc3sc(N4CCCCCC4)nn3c2=O)cc1 | 101% (inactive) |
| Cc1cc(N2CCN(c3cccc(C(F)(F)F)c3)CC2)n2nc(-c3ccccc3)nc2n1 | 41% (active) |
| Cc1cc(C)c(NC(=O)Cn2ccn(-c3cccc(Cl)c3)c(=O)c2=O)c(C)c1 | 57% (inactive) |
| O=C(Cn1c(=O)sc2ccccc21)Nc1cccc(Cl)c1 | 83% (inactive) |
| O=C(COc1ccccc1F)Nc1c(C(=O)Nc2cccc(F)c2)oc2ccccc12 | 75% (inactive) |
| COc1ccc(NC(=O)c2sc3nc4c(cc3c2N)CN(Cc2ccccc2)CC4)c(OC)c1 | 47% (active) |
| CCc1ccc(CSc2nc(-c3ccccc3F)nc3c2Cc2c(CO)cnc(C)c2O3)cc1 | 61% (inactive) |
| N#Cc1ccc(C(=O)N2CCN(c3nc4ccc(F)cc4s3)CC2)cc1 | 72% (inactive) |
| Cc1ccsc1CCN1C(=O)N(c2ccccc2)C(=O)C1CC(=O)Nc1ccc(F)cc1 (stereo unspecified) | 114% (inactive) |
| COc1ccc(N(Cc2cccs2)C(=O)COc2cc(C)c(Cl)c(C)c2)cc1 | 65% (inactive) |
| Cc1cccc(C)c1NC(=O)c1oc2ccc3c(c2c1C)C(=O)CC(C)(C)O3 | 42% (active) |
| COc1ccc(CNC(=O)C(=O)NCC(c2ccco2)S(=O)(=O)c2ccc(C)cc2)cc1 (stereo unspecified) | 124% (inactive) |
| COc1cc(CNC(=O)c2sc3ncccc3c2-n2cccc2)cc(OC)c1OC | 118% (inactive) |
| COc1ccc(-c2nc(SCC(=O)N3CCN(c4ccc(F)cc4)CC3)n[nH]2)cc1 | 88% (inactive) |
| COc1ccc(CNC(=O)c2cc3cc(OC)ccc3oc2=O)cc1 | 51% (inactive) |
| O=c1cc2nc(-c3ccccc3)nc(SCc3cccc(Br)c3)n2[nH]1 | 98% (inactive) |
| Oc1ccc(NCc2ccccc2OCc2ccccc2F)cc1 | 60% (inactive) |
| Cc1ccc(OCC(=O)Nc2cccc(-c3nc4ccccc4s3)c2)cc1 | 47% (active) |
| Cn1c(SCc2ccccc2Cl)nc(=O)c2c1NC(=O)CC2c1cc(F)ccc1F (stereo unspecified) | 45% (inactive) |
| Cc1cccc(-c2cc(NC(=O)C(C)(C)C)n(-c3ccccc3)n2)c1 | 99% (inactive) |
| O=C(CCCCCn1c(=O)[nH]c2ccsc2c1=O)NCc1ccccc1 | 89% (inactive) |
| CC1CCN(CC(=O)Nc2ccc3ccccc3c2)CC1 | 107% (inactive) |

| SMILES | survival |
| --- | --- |
| CCOc1ccccc1NC(=O)c1c(NC(=O)Cc2ccccc2)sc2c1CCCC2 | 81% (inactive) |
| COc1ccc(C(C#N)N2N=C(C)CC2c2ccccc2)cc1OC (stereo unspecified) | 108% (inactive) |
| COc1ccc(-c2cc(C(F)(F)F)nc(SCC(=O)N3CCC(C)CC3)n2)cc1 | 56% (inactive) |
| CN1CCN(c2ccc(-c3nc(-c4ccccc4)no3)cc2[N+](=O)[O-])CC1 | 41% (active) |
| CCC(=O)Nc1cc(-c2cccc(C)c2)nn1-c1ccccc1 | 83% (inactive) |
| Fc1ccc(C(NCCc2ccc(Cl)cc2)c2nnc(-c3ccccc3Cl)o2)cc1 (stereo unspecified) | 26% (active) |
| O=C(Oc1cccc2cccnc12)c1ccccc1 | 2% (active) |
| CCOC(=O)c1c(NC(=O)c2cc(=O)c3cc(C)cc(C)c3o2)sc(C)c1C | 48% (active) |
| COc1ccc(-c2noc(-c3ccc(NCc4ccco4)c([N+](=O)[O-])c3)n2)cc1OC | 43% (active) |
| COc1cccc(CNC(=O)c2cc3cccc4c3n2CC(C)S4)c1OC (stereo unspecified) | 84% (inactive) |
| Cc1cc2ncn(S(=O)(=O)c3ccc(S(=O)(=O)NCC4CCCO4)cc3)c2cc1C (stereo unspecified) | 82% (inactive) |
| Cc1cc(F)ccc1NC(=O)c1csc2c1CCC(C)C2 (stereo unspecified) | 89% (inactive) |
| Cc1cccc2nc(-c3ccccn3)c(Nc3ccccc3)n12 | 24% (inactive) |
| CC1CCCCN1CCCNC(=O)c1ccc2c(c1)sc1nc(-c3ccc(F)cc3)cn12 (stereo unspecified) | 29% (active) |
| O=C(O)c1cccc(N=NN2CCOCC2)c1 | 80% (inactive) |
| Cc1ccc(-c2nc3cc(C(C)C)ccc3o2)cc1NC(=O)c1cc2ccccc2o1 | 19% (active) |
| CC(C)c1ccc(S(=O)(=O)Nc2ccc(O)c(Sc3nc4ccccc4s3)c2)cc1 | 1% (active) |
| COc1cc2nc(NCc3ccccc3Cl)n3nc(-c4cccnc4)nc3c2cc1OC | 105% (inactive) |
| C=CCn1c(Br)nc2c1c(=O)n(C)c(=O)n2C | 73% (inactive) |
| Cc1nn(C)c2c1c(-c1ccccc1)cc(=O)n2CC(=O)NC(C)(C)C | 113% (inactive) |
| Cc1ccc2oc(C(=O)Nc3c(C(=O)Nc4ccccc4)oc4ccccc34)cc(=O)c2c1 | 73% (inactive) |
| CSc1nn(Cc2ccc(F)cc2)c(N)c1S(=O)(=O)c1ccc(Cl)cc1 | 101% (inactive) |
| CCN(CC)C(=O)Cn1c(SCC(=O)Nc2ccc(F)cc2)nc2ccccc21 | 100% (inactive) |
| Cc1ccc(C)c(Cn2c(=O)n(CCc3ccccc3)c(=O)c3c(C)c(C)sc32)c1 | 112% (inactive) |

| SMILES | survival |
| --- | --- |
| CCC(=O)N(Cc1nc2ccccc2c(=O)[nH]1)Cc1ccccc1OC | 90% (inactive) |
| Cc1ccccc1C(=O)NCCc1sc(-c2ccc(Cl)cc2)nc1C | 100% (inactive) |
| CCOC(=O)C1CCCN(C(=O)Cn2ncc3c(C)n(Cc4ccc(Cl)cc4)c(C)c3c2=O)C1 (stereo unspecified) | 59% (inactive) |
| CCN(CC)c1ccc(C(=O)Nc2ccc3nc(N(CC)CC)cc(C)c3c2)cc1 | 52% (inactive) |
| CCOC(=O)c1noc2ncnc(N3CCC(C)CC3)c12 | 75% (inactive) |
| Cc1cc(C)cc(Nc2cc(C(=O)NCc3ccccc3)c3ccccc3n2)c1 | 113% (inactive) |
| O=C(Nc1cccc(C(F)(F)F)c1)c1cccnc1NCCO | 77% (inactive) |
| CCOC(=O)c1nc(Nc2ccc(OC)cc2)c2ccccc2n1 | 153% (inactive) |
| Cc1ccc(-c2nnc(SCc3ccccc3C#N)o2)cc1 | 69% (inactive) |
| CCOC(=O)c1noc2ncnc(Nc3cccc(OC)c3)c12 | 73% (inactive) |
| COc1ccc(C(=O)Nc2cccc(-c3cn4ccsc4n3)c2)cc1OC | 92% (inactive) |
| CCN1C(C(=O)c2ccccc2)=C(OC(=O)COc2ccc(C)cc2)c2ccccc2S1(=O)=O | 79% (inactive) |
| CC1CCC(NC(=O)c2ccc3c(c2)N(Cc2cccc(Cl)c2)C(=O)c2ccccc2S3=O)CC1 (stereo unspecified) | 25% (active) |
| CC(C)(C)OC(=O)N1CC2C(C1)C2NC(=O)c1nsc(Cl)c1Cl (stereo unspecified) | 82% (inactive) |
| O=C(NCc1ccccc1)c1ccc(NC(=O)c2nsc3ccccc23)cc1 | 61% (inactive) |
| CC(C)(C)n1cnc2cc(NCc3ccccc3Cl)ccc21 | 7% (active) |
| CC1CCCN(CCCNC(=O)Cn2ncc3c([nH]c4ccccc43)c2=O)C1 (stereo unspecified) | 94% (inactive) |
| COc1cc(C(=O)N2CCc3ccccc32)cc(OC)c1OC | 104% (inactive) |
| CCc1ccc(Cn2nnc(C(=O)Nc3ccc(C)cc3)c2N)cc1 | 133% (inactive) |
| CCOC(=O)c1cccc(Nc2cc(C)nc(C)n2)c1 | 65% (inactive) |
| O=C(NCCc1ccc(Cl)cc1)c1ccc2c(c1)N(Cc1c(F)cccc1Cl)C(=O)CS2 | 44% (active) |
| O=C(CCCn1c(=O)[nH]c2ccc(Br)cc2c1=O)N1CCN(c2cccc(Cl)c2)CC1 | 48% (active) |
| CCCCn1c(=NC(=O)c2c(-c3c(F)cccc3Cl)noc2C)c(C(=O)OCC)cc2c(=O)n3ccccc3nc21 | 170% (inactive) |
| CCN(CC)c1nc(-c2ccccc2Cl)c2cc(Br)ccc2n1 | 55% (inactive) |

From PubChem BioAssay AID463173 (ICCB-Longwood Screening Facility, Harvard Medical School, 2010)
